Experimental findings from PubChem BioAssay (Tox21) are described below.

Several values for one entry are separate records, joined by “and”; a condition that tells them apart may be missing. Equal values may be shown once. Inconclusive results are not listed. Entries that show only a call come without a potency. The source holds several records for some structures; these can differ, active in one and inactive in another. Activity calls are given as the source filed them. Unless noted, calls come from the whole dose curve.

A short description of one assay: qHTS assay for small molecule agonists of the p53 signaling pathway (AID 651631). Note: nearly all actives have a fitted effect of over 15% in size. Note: potency is the fitted concentration of half-maximal effect. Particulars: HCT-116 p53RE-bla reporter, beta-lactamase FRET ratio, 16 h; series mostly up to 73.3 µM. The gist of the method: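 Agonist mode screen using a stably integrated beta-lactamase gene under p53 response elements in HCT-116 cells. Compound exposure lasts 16 h at 37 °C; fluorescence intensity is measured following 2 h FRET substrate loading.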
In the case of `CC1(C)S[C@@H]2[C@H](NC(=O)[C@H](N)c3ccccc3)C(=O)N2[C@H]1C(=O)O`, the Potency entry is “inactive”.
On the same count and under the same terms, with `CN(C)CCOC(C)(c1ccccc1)c1ccccn1` (stereo not given) the entry was “inactive”; with `COc1ccc(OC(F)(F)F)cc1CN[C@H]1CCCN[C@H]1c1ccccc1`, “inactive”; with `Cc1cc(C)nc(NS(=O)(=O)c2ccc(N)cc2)n1`, “inactive”.
The same measure, in the same setting: the result for `CN(C)C(=S)SC(=S)N(C)C` reads “inactive”; that for `CCCCOC(=O)c1ccc(O)cc1`, “inactive”; that for `COc1ccc2c(c1)c(CC(=O)O)c(C)n2C(=O)c1ccc(Cl)cc1`, “inactive”.
On to `Oc1ccccc1`, for which the Potency entry is “inactive”.
Consider `COc1cccc(O)c1O`, for which the Potency result is “inactive”.
`Nc1ccc(S(N)(=O)=O)cc1`: the Potency entry was “inactive”.
Same read-out and setting: the result for `O=C1c2c(O)cccc2Cc2cccc(O)c21` reads “inactive”; that for `Cn1c(=O)c2c(ncn2C)n(C)c1=O`, “inactive”; that for `CNNCc1ccc(C(=O)NC(C)C)cc1`, “inactive”.
Same read-out and setting: the result for `NC(=O)n1c(O)c(C(=O)c2cccs2)c2cc(Cl)ccc21` reads 5.96 µM (active); that for `O=C1O[C@H]([C@@H](O)CO)C(O)=C1O`, “inactive”.

A further assay can be described thus: qHTS assay for small molecules that induce genotoxicity in human embryonic kidney cells expressing luciferase-tagged ATAD5 (AID 651632; active = well fitted activation curve with a large enough effect in the repeat runs; note: nearly all actives have a fitted effect of over 15% in size). Particulars: HEK293T ATAD5-luciferase induction, 16 h; series mostly up to 83.3 µM. In short, it runs like this:
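Quantitative HTS in HEK293T expressing luciferase-tagged ATAD5, whose levels rise upon DNA damage. Exposure ran 16 hr at 37C and 5% CO2, with luminescence read 30 min after Amplite addition at room temperature.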
For orientation: Quantitative high-throughput screening tests each substance at several concentrations.
As for `CC1(C)S[C@@H]2[C@H](NC(=O)[C@H](N)c3ccccc3)C(=O)N2[C@H]1C(=O)O`, the Potency entry is “inactive”.
Turning to `CN(C)CCOC(C)(c1ccccc1)c1ccccn1` (stereo not given), the Potency entry is “inactive”.
For the compound `COc1ccc(OC(F)(F)F)cc1CN[C@H]1CCCN[C@H]1c1ccccc1`, the Potency result was “inactive”.
The same measure, in the same setting: with `CCCCCCCCCCCCCCCC[N+](C)(C)Cc1ccccc1` the entry was “inactive”; with `Cc1cn([C@H]2C=C[C@@H](CO)O2)c(=O)[nH]c1=O`, “inactive”.
Same read-out and setting: the result for `Nc1ccc(O)c([N+](=O)[O-])c1` reads “inactive”; that for `CC(O)(P(=O)(O)O)P(=O)(O)O`, “inactive”.
With `CN(C)C(=S)SC(=S)N(C)C`, the Potency entry is “inactive”.
For the compound `NC1CCCCC1`, the Potency result was “inactive”.
The same measure, in the same setting: the result for `Nc1c(N=Nc2ccc(-c3ccc(N=Nc4cc(S(=O)(=O)O)c5ccccc5c4N)cc3)cc2)cc(S(=O)(=O)O)c2ccccc12` reads “inactive”.
For `CC(C)C(=O)Nc1ccc([N+](=O)[O-])c(C(F)(F)F)c1`, the Potency entry is “inactive”.
On the same count and under the same terms, with `Nc1ccc([N+](=O)[O-])cc1O` the entry was “inactive”; with `Cc1cccc(C)c1`, “inactive”.
The same measure, in the same setting: the result for `CN(C)CCOC(c1ccccc1)c1ccccc1` reads “inactive”; that for `CN1CCc2cccc3c2[C@H]1Cc1ccc(O)c(O)c1-3`, “inactive”; that for `Nc1c2c(nc3ccccc13)CCCC2`, “inactive”.
Take `CCCCCCCCCCCC[N+](C)(C)Cc1ccccc1`: the Potency entry is “inactive”.
As for `COc1ccc2c(c1)c(CC(=O)O)c(C)n2C(=O)c1ccc(Cl)cc1`, the Potency entry was “inactive”.
For `O=C1c2c(O)cccc2Cc2cccc(O)c21`, the Potency entry is “inactive”.
As for `CC(=O)Nc1c(I)c(NC(C)=O)c(I)c(C(=O)O)c1I`, the Potency result is “inactive”.
As to `NC(=O)n1c(O)c(C(=O)c2cccs2)c2cc(Cl)ccc21`, the Potency result was “inactive”.
Still for that read-out and setting: the result for `O=C1O[C@H]([C@@H](O)CO)C(O)=C1O` reads “inactive”.

A further assay in a line: qHTS assay for small molecule agonists of the p53 signaling pathway - cell viability (AID 651633). Note: nearly all actives have a fitted effect of over 30% in size. Note: potency is the fitted concentration of half-maximal effect. As to conditions: p53RE-bla HCT-116 viability, ATP luminescence, 16 h; series mostly up to 83.3 µM. The gist of the method: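 p53RE-bla cells, seeded at 4,000 per well and rested 5 h at 37 C/5% CO2, received compounds in DMSO for 16 h at 37 C. CellTiter-Glo was then added, and luminescence was read after 30 min at room temperature to gauge cytotoxicity.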
In the case of `CC1(C)S[C@@H]2[C@H](NC(=O)[C@H](N)c3ccccc3)C(=O)N2[C@H]1C(=O)O`, the Potency entry was “inactive”.
Regarding `CN(C)CCOC(C)(c1ccccc1)c1ccccn1` (stereo not given), the Potency entry is “inactive”.
The same measure, in the same setting: the result for `COc1ccc(OC(F)(F)F)cc1CN[C@H]1CCCN[C@H]1c1ccccc1` reads “inactive”; that for `CCCCCCCCCCCCCCCC[N+](C)(C)Cc1ccccc1`, 11.9 µM (active) and 35.5 µM (active) and 39.3 µM (active); that for `Cc1cn([C@H]2C=C[C@@H](CO)O2)c(=O)[nH]c1=O`, “inactive”.
For the compound `Nc1ccc(O)c([N+](=O)[O-])c1`, the Potency entry was “inactive”.
Take `CC(O)(P(=O)(O)O)P(=O)(O)O`: the Potency entry is “inactive”.
Still for that read-out and setting: with `Cc1cc(C)nc(NS(=O)(=O)c2ccc(N)cc2)n1` the entry was “inactive”; with `CN(C)C(=S)SC(=S)N(C)C`, “inactive and 243 nM (active)”; with `NC1CCCCC1`, “inactive”.
Turning to `Nc1c(N=Nc2ccc(-c3ccc(N=Nc4cc(S(=O)(=O)O)c5ccccc5c4N)cc3)cc2)cc(S(=O)(=O)O)c2ccccc12`, the Potency entry was “inactive”.
Turning to `CCCCOC(=O)c1ccc(O)cc1`, the Potency result was “inactive”.
Same read-out and setting: with `CC(C)C(=O)Nc1ccc([N+](=O)[O-])c(C(F)(F)F)c1` the entry was “inactive”.
With `Nc1ccc([N+](=O)[O-])cc1O`, the Potency entry was “inactive”.
The same measure, in the same setting: with `Cc1cccc(C)c1` the entry was “inactive”; with `CN(C)CCOC(c1ccccc1)c1ccccc1`, “inactive”; with `CN1CCc2cccc3c2[C@H]1Cc1ccc(O)c(O)c1-3`, “inactive”.
On the same count and under the same terms, with `Nc1c2c(nc3ccccc13)CCCC2` the entry was “inactive”.
With `CCCCCCCCCCCC[N+](C)(C)Cc1ccccc1`, the Potency is 18.8 µM (active) and 47.6 µM (active) and 29.7 µM (active).
On to `COc1ccc2c(c1)c(CC(=O)O)c(C)n2C(=O)c1ccc(Cl)cc1`, for which the Potency result is “inactive”.
With `Oc1ccccc1`, the Potency result was “inactive”.
For `COc1cccc(O)c1O`, the Potency result was “inactive”.
Still for that read-out and setting: the result for `Nc1ccc(S(N)(=O)=O)cc1` reads “inactive”.
With `O=C1c2c(O)cccc2Cc2cccc(O)c21`, the Potency result is “inactive”.
Same read-out and setting: the result for `CC(=O)Nc1c(I)c(NC(C)=O)c(I)c(C(=O)O)c1I` reads “inactive”; that for `Cn1c(=O)c2c(ncn2C)n(C)c1=O`, “inactive”.
As for `CNNCc1ccc(C(=O)NC(C)C)cc1`, the Potency entry is “inactive”.
On the same count and under the same terms, the result for `NC(=O)n1c(O)c(C(=O)c2cccs2)c2cc(Cl)ccc21` reads 8.41 µM (active).
